Data on 15 molecules can be found in PubChem BioAssay.

For part of these data: Measured potencies and affinities stand elsewhere. Active and inactive are the calls of the source.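 Rule for the calls, unless noted: active = fluorescence ratio normalized to control raised more than 50% in primary screen plus both repeat runs; inactive = the rest.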

The test system of experiment [1] is TRPC4 beta (transient receptor potential cation channel C4), mouse. Put plainly: activators of mouse TRPC4 channel, confirmation, cell-based, Fluo4 calcium, HEK293 TRPC4beta/mu-opioid, duplicates, 10 µM (AID 2426).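 For activation: percent rise of integrated ratio over buffer wells lacking compound which define 0%.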 The following applies: Fluo4 calcium fluorescence, at 10 µM; hits give high values.
Experiment [2] has as its system transient receptor potential cation channel C4 beta (TRPC4), mouse. Put plainly: activators of mouse TRPC4 channel, confirmation, cell-based, second round, Fluo4, HEK293 TRPC4beta/mu-opioid, 1 µM (AID 2461;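 active = primary screen active and over 50% activation in each of two duplicate runs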;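 for activation: 0% = wells without test compound as baseline of integrated fluorescence ratio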). As to conditions: Fluo4 calcium fluorescence, at 1 µM; hits give high values.
Experiment [3] deals with TRPC4 (transient receptor potential cation channel C4 beta), mouse. Put plainly: positive allosteric modulators of mouse TRPC4, confirmation, cell-based, second round, Fluo-4, HEK293 TRPC4beta/mu-opioid, 1 µM (AID 2554;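 active = primary screen hit whose fluorescence ratio, in both repeats, exceeds the weak agonist control mean by 3 SD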). As to conditions: DAMGO EC20, Fluo-4 calcium flux, at 1 µM; hits give high values. Background: Calcium flux is commonly read through the fluorescence of an indicator in the cells.

Experiment [4] concerns TRPC4 beta (transient receptor potential cation channel C4), mouse. The experiment is described as follows: positive allosteric modulators of mouse TRPC4, confirmation, cell-based, Fluo-4, HEK293 TRPC4beta/mu-opioid (AID 2555;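 active = primary screen hit whose calcium fluorescence ratio, in both repeats, exceeds the weak agonist control mean by 3 SD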). The following applies: DAMGO EC20, Fluo-4 calcium flux, at 10 µM; hits give high values.
Experiment [5] deals with Short transient receptor potential channel 4 (Mus musculus) (UniProt Q9QUQ5). The experiment is described as follows: inhibitors of mouse TRPC4 channel, confirmation, cell-based, Fluo4, HEK293 TRPC4beta/mu-opioid (AID 2636;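 active = calcium signal cut by more than 3 SD below the full-agonist control yet still positive, in both repeats and the earlier primary screen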). The following applies: DAMGO, Fluo4 calcium flux, at 10 µM; hits give high values.
Chain of Short transient receptor potential channel 4 (Mus musculus) (Q9QUQ5 whole entry, looked up): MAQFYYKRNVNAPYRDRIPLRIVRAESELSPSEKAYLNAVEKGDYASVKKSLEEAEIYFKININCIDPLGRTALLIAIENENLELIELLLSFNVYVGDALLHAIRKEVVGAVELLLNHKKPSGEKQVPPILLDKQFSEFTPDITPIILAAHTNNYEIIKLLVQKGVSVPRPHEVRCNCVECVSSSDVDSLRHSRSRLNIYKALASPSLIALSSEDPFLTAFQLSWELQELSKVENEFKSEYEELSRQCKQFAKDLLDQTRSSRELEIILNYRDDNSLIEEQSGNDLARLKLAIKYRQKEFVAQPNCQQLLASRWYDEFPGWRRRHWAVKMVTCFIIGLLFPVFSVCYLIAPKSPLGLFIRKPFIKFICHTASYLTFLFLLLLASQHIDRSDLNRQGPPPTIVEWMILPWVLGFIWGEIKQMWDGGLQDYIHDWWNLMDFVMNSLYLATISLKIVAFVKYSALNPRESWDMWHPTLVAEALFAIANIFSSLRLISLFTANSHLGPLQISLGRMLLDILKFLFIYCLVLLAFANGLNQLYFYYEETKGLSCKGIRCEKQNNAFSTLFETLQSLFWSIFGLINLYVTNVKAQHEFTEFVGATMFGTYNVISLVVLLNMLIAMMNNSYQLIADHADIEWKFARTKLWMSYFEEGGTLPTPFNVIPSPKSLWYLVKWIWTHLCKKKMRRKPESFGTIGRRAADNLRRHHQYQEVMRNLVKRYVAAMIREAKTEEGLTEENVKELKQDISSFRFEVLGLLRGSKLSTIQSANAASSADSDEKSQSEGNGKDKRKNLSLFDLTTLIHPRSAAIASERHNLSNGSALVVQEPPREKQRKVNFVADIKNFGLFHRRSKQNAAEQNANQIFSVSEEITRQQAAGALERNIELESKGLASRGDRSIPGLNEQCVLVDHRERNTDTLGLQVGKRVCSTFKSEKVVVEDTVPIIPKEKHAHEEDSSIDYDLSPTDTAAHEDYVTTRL
Experiment [6] has the same target. Put plainly: inhibitors of mouse TRPC4 channel, confirmation, cell-based, second round, Fluo4, HEK293 TRPC4beta/mu-opioid, 1 µM (AID 2637;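 active = calcium signal ratio cut to more than 3 SD under the fully stimulated control mean yet still positive, in both repeats and the primary screen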). The following applies: Fluo4 calcium flux, DAMGO, at 1 µM; hits give high values.
Experiment [7] has the same target. Put plainly: TRPC4 positive allosteric modulators, dose response, cell-based, HEK293 TRPC4/mu-opioid, Fluo-4 calcium, EC20 DAMGO (AID 434941;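 active = earlier screen potentiator hit that boosts the TRPC4 ion channel at some dose, with a dose response; inactive = no potentiation, no dose response, or not a prior hit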;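 note: calcium entry triggered by an EC20 dose of DAMGO at the co-expressed mu-opioid receptor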).
Experiment [8] has the same target. Put plainly: mouse TRPC4 channel inhibitors, dose response, cell-based, HEK293 TRPC4/mu-opioid, Fluo-4 calcium (AID 434942;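 active = primary screen inhibitor hit that blocks the TRPC4 channel at some tested dose, yielding a dose curve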).
Experiment [9] concerns the target Short transient receptor potential channel 6 (Mus musculus) (UniProt Q61143). Put plainly: inhibition of mouse TRPC6 channel, confirmation, selectivity assay for TRPC4 inhibitor project, cell-based, HEK293, membrane potential dye, duplicate (AID 434948;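 active = active in primary screen and both duplicates, each dropping signal beyond three positive-control SD with fluorescence still positive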). As to conditions: HEK293 TRPC6, membrane potential dye fluorescence, at 10 µM, stimulated with maximal-effect acetylcholine; hits give high values.

For experiment [10] the target is unchanged. The experiment is described as follows: activation of mouse TRPC6 channel, confirmation, selectivity assay for TRPC4 activator project, cell-based, HEK293, membrane potential dye, duplicate (AID 434950;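 active = membrane potential signal rise above negative control mean plus 3 SD in both duplicates, also active in the earlier TRPC4 screen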;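 for activation: 0% = buffer only wells and 100% = acetylcholine maximal-effect wells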). As to conditions: HEK293 TRPC6, membrane potential fluorescence, at 10 µM; hits give high values.
For experiment [11] the target is unchanged. Put plainly: TRPC6 potentiation by TRPC4 potentiator hits, confirmation, selectivity assay for TRPC4 potentiator project, HEK293 cells, membrane potential dye, duplicate (AID 434952;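 active = compound raising the membrane signal above positive-control mean plus 3 SD in both repeats, and a primary screen hit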). The following applies: HEK293 TRPC6, membrane potential dye fluorescence, at 10 µM, maximal acetylcholine added after compound; hits give high values.
The target of experiment [12] is Short transient receptor potential channel 4 (Mus musculus) (UniProt Q9QUQ5). The experiment is described as follows: calcium flux activators in TRPC4/5HT1a cells, counter-screen for TRPC4 activator project, cell-based, second counter screen, HEK293 TRPC4/5HT1a, Fluo-4 (AID 434977;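 active = calcium signal rise above buffer-control mean plus 5 SD in both duplicates, and also a hit in the primary screen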;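 for activation: plate controls were assay buffer for no effect and maximal serotonin response for full effect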). As to conditions: Fluo-4 calcium flux, at 10 µM; hits give high values.
Experiment [13] can be described thus: calcium flux inhibitors in TRPC4/5HT1a cells, confirmation, counter-screen for TRPC4 inhibitor project, cell-based, second counter screen, HEK293 TRPC4/5HT1a, Fluo-4 (AID 434978;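 active = primary screen active whose calcium signal fell more than 3 SD beyond the full-serotonin control mean in both duplicate plates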;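 note: serotonin given first at submaximal then at maximal dose after compound preincubation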). The following applies: Fluo-4 calcium flux, at 10 µM, serotonin added to trigger calcium flux; hits give high values.
The test system of experiment [14] is TRPC4 (mouse), co-expressed with 5HT1a in HEK293. The experiment is described as follows: calcium flux potentiators in TRPC4/5HT1a cells, confirmation, counter-screen for TRPC4 potentiator project, cell-based, second counter screen, HEK293 TRPC4/5HT1a, Fluo-4 (AID 434979;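 active = signal rise over 3 SD above mean of control wells given weak agonist, in both repeats and first screen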). The following applies: Fluo-4 calcium flux, at 10 µM, serotonin added at its EC20 dose; hits give high values.

Experiment [15] is described as follows: calcium flux activation in mu-opioid HEK293 cells, confirmation, counter-screen for TRPC4 activator project, cell-based, HEK293 mu-opioid receptor line (AID 449723;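 active = hit in primary screen, with calcium signal over 5 SD above buffer well mean in both duplicates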;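 note: counter screen cells carry the mu-opioid receptor alone and lack TRPC4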). As to conditions: Fluo-4 calcium fluorescence, at 10 µM; hits give high values.
Experiment [16] can be described thus: calcium flux enhancement in mu-opioid HEK293 cells, confirmation, counter-screen for TRPC4 allosteric potentiator project, cell-based, HEK293 mu-opioid receptor line (AID 449724;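 active = calcium signal rise more than 3 SD above the low-dose agonist control mean, in both duplicate plates and the primary screen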;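 note: HEK293 cells carrying mu-opioid receptor only with no TRPC4 channel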). As to conditions: Fluo-4 calcium flux, at 10 µM, compound added before EC20 DAMGO stimulus; hits give high values.

Chain of Short transient receptor potential channel 6 (Mus musculus) (Q61143 whole entry, looked up): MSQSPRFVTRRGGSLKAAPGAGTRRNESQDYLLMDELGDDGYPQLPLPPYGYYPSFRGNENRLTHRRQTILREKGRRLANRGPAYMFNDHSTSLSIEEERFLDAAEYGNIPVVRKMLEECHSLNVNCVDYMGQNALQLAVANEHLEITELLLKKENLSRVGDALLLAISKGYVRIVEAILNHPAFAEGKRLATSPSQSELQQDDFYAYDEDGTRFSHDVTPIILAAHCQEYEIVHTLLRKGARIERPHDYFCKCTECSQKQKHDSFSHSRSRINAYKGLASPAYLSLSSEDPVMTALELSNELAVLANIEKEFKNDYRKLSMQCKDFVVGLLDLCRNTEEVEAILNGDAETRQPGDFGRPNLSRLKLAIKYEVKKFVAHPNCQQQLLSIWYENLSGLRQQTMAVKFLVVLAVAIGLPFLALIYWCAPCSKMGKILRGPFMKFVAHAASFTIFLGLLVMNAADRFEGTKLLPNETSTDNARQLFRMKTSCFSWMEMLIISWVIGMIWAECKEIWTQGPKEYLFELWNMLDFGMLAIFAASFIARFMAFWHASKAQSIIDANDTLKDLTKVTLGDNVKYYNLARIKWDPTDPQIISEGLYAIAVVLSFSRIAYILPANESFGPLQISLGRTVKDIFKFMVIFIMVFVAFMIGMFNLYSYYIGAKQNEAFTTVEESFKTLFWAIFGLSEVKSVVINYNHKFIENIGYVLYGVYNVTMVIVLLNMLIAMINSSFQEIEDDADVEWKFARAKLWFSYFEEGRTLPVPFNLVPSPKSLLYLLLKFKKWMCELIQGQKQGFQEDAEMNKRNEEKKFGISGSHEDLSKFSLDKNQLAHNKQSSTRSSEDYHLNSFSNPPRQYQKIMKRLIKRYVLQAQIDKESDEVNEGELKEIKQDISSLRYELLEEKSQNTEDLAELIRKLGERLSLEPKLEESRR

Regarding `CC(C)C1CC(CCNCc2ccc(N(C)C)cc2)(c2ccccc2)CCO1` (stereo not given), the activation in experiment [1] was 185% (active); in [10], 29% (active); in experiment [12], 31.2% (active). Further, the result in experiment [2], in [3], in [4], in experiment [5], in experiment [6] and in experiment [7] was inactive. For the same molecule, the outcome in experiment [8], in [9], in [11], in [13], in [14] and in [15] was inactive. Also, the outcome in [16] was inactive.

Consider `CCCc1c(O)nc(SCCN(CC)CC)[nH]c1=O`, for which the figures for the activation in experiment [1], in experiment [2] and in experiment [12] were 179% (active), 82% (active) and 51.5% (active), respectively. The outcome in experiment [3], in experiment [4], in [5], in experiment [6], in experiment [7] and in experiment [8] was inactive. The call in experiment [9], in [10], in experiment [11], in experiment [13], in experiment [14] and in experiment [15] was inactive. Moreover, the result in experiment [16] was inactive.

With `Cc1ccc(NC(=O)CCN2CCC(Cc3ccccc3)CC2)cc1`, the result in experiment [1], in experiment [2], in experiment [3], in [4], in [5] and in [6] was inactive. The outcome in experiment [7], in experiment [8], in [9], in [10], in experiment [11] and in experiment [13] was inactive. For the same molecule, the outcome in [14], in experiment [15] and in experiment [16] was inactive. Also, in [12], the activation is 15.7% (active).

Regarding `CCOC(=O)C1(Cc2ccccc2)CCN(Cc2cccn2-c2cccnc2)CC1`, the activation is 55% (active) in experiment [1] and 89% (active) in [10]. For the same molecule, the result in experiment [2], in [3], in experiment [4], in experiment [5], in experiment [6] and in [7] was inactive. Moreover, the outcome in [8], in experiment [9], in [11], in [12], in experiment [13] and in [14] was inactive. Further, the result in experiment [15] and in [16] was inactive.

For `Cc1ccc2nc(N(CCCN(C)C)C(=O)c3ccc(S(=O)(=O)N4CCc5ccccc5C4)cc3)sc2c1`, the activation in [1] is 242% (active); in experiment [2], 75% (active); in [12], 7.33% (active). The outcome in [3], in experiment [4], in experiment [5], in [6], in experiment [7] and in [8] was inactive. The molecule was classed as inactive in experiment [9], in experiment [10], in [11], in experiment [13], in experiment [14] and in [15]. In addition, the result in experiment [16] was inactive.

Turning to `Cc1noc(C)c1S(=O)(=O)N1CCC(C(=O)NCCCN2CC(C)CC(C)C2)CC1` (stereo not given), the activation was 99% (active) in experiment [1], 75% (active) in experiment [2] and 28.5% (active) in [12]. Further, the outcome in experiment [3], in experiment [4], in [5], in [6], in [7] and in experiment [8] was inactive. In addition, the molecule was called inactive in [9], in [10], in experiment [11], in experiment [13], in experiment [14] and in [15]. Also, the result in [16] was inactive.

Consider `CC(=O)c1c(C)nn(CC(=O)NC2CCCN(Cc3ccc(CC(C)C)cc3)C2)c1C` (stereo not given), for which the figures for the activation in experiment [1], in [10] and in experiment [12] were 122% (active), 34.5% (active) and 50.2% (active), respectively. The outcome in experiment [2], in experiment [3], in [4], in experiment [5], in experiment [6] and in experiment [7] was inactive. The outcome in [8], in experiment [9], in experiment [11], in experiment [13], in experiment [14] and in [15] was inactive. Besides, the result in experiment [16] was inactive.

For the molecule `O=c1c(Cc2ccc(F)cc2)c(O)ccn1CCc1cnc[nH]1`, the activation in [1] is 112% (active); in experiment [12], 29% (active). Further, the outcome in [2], in [3], in [4], in experiment [5], in experiment [6] and in [7] was inactive. The outcome in experiment [8], in [9], in experiment [10], in [11], in [13] and in [14] was inactive. Further, the result in [15] and in experiment [16] was inactive.

In the case of `CCOC(=O)C1(Cc2cccc(F)c2)CCN(Cc2cnn(CC)c2C)CC1`, the activation is 100% (active) in [1], 94% (active) in experiment [2] and 64% (active) in [10]. Besides, the outcome in [3], in experiment [4], in experiment [5], in experiment [6], in experiment [7] and in experiment [8] was inactive. The call in experiment [9], in experiment [11], in experiment [12], in experiment [13], in [14] and in [15] was inactive. Moreover, in [16], the result was inactive.

Regarding `COc1ccc(-c2nn(-c3ccccc3C)cc2CNC(C)c2cn(C)nc2C)cc1F` (stereo not given), the activation in [1] was 206% (active); in experiment [2], 74% (active); in [10], 31% (active). The result in experiment [3], in experiment [4], in experiment [5], in [6], in experiment [7] and in experiment [8] was inactive. The result in [9], in experiment [11], in experiment [12], in experiment [13], in experiment [14] and in experiment [15] was inactive. In addition, the result in [16] was inactive.

As for `COc1cc2ccccc2cc1C(=O)NCC(c1cccs1)N(C)C` (stereo not given), the activation was 164% (active) in [1] and 59.5% (active) in experiment [10]. The outcome in [2], in [3], in [4], in experiment [5], in experiment [6] and in experiment [7] was inactive. The outcome in experiment [8], in experiment [9], in experiment [11], in experiment [12], in experiment [13] and in [14] was inactive. For the same molecule, the outcome in experiment [15] and in [16] was inactive.

With `CNCC(=O)N1CCN(c2ncc(C(F)(F)F)cc2Cl)CC1`, the activation in [1] is 155% (active); in experiment [2], 128% (active); in [12] it was 79.5% (active). Further, the result in experiment [3], in experiment [4], in experiment [5], in [6], in experiment [7] and in [8] was inactive. Moreover, the call in [9], in [10], in [11], in [13], in [14] and in experiment [15] was inactive. In addition, the outcome in experiment [16] was inactive.

Consider `CCc1cccc(C)c1NC(=S)NCC(c1cccnc1)N(C)C` (stereo not given), for which the activation in [1] is 80% (active); in [2], 82% (active). For the same molecule, the result in experiment [3], in [4], in experiment [5], in experiment [6], in experiment [7] and in [8] was inactive. For the same molecule, the molecule was classed as inactive in [9], in experiment [10], in experiment [11], in [12], in [13] and in [14]. The outcome in experiment [15] and in experiment [16] was inactive.

In the case of `COc1ccc(C(CNC(=O)COc2ccccc2OC)N(C)C)cc1OC` (stereo not given), the values for the activation in experiment [1] and in experiment [10] were 133% (active) and 35% (active), respectively. For the same molecule, the result in experiment [2], in experiment [3], in experiment [4], in experiment [5], in experiment [6] and in experiment [7] was inactive. Further, the result in experiment [8], in [9], in experiment [11], in experiment [12], in [13] and in experiment [14] was inactive. Further, the outcome in experiment [15] and in experiment [16] was inactive.

For the molecule `CN1CCCC(OC(=O)c2cc(Br)ccc2Cl)C1` (stereo not given), the activation in [1] was 116% (active); in experiment [2] it was 87% (active); in experiment [10], 47% (active); in [12] it was 43.7% (active). In addition, the result in experiment [3], in experiment [4], in [5], in experiment [6], in experiment [7] and in experiment [8] was inactive. Besides, the molecule was classed as inactive in [9], in experiment [11], in [13], in [14], in [15] and in experiment [16].
